In the library only some 5.3% were active in any assay of this set; here they are far more common.
KDM4E inh – qHTS Assay for Inhibitors of Human Jumonji Domain Containing 2E (JMJD2E); JMJD2E catalytic domain, FDH-coupled NADH fluorescence (FDH is formaldehyde dehydrogenase); Potency, µM (top dose mostly 57.1 µM), without a hit: top-dose activity change, negative = inhibition, actives largely listed as inhibitors; 1.6% of 230,000 active; AID 2147, 2009; active = well fitted inhibition curve with a large enough effect, not every such curve was filed as active; inconclusive = small, poorly fitted or top-dose-only effect, or another doubt; inactive = no such curve, though single readings can be large or run the other way;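 note: potency is the fitted concentration of half-maximal effect; 0% = wells with enzyme and -100% = buffer wells without enzyme; nearly all actives have a fitted effect of over 50% in size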
Target sequence (B2RXH2 1-337 limits assumed): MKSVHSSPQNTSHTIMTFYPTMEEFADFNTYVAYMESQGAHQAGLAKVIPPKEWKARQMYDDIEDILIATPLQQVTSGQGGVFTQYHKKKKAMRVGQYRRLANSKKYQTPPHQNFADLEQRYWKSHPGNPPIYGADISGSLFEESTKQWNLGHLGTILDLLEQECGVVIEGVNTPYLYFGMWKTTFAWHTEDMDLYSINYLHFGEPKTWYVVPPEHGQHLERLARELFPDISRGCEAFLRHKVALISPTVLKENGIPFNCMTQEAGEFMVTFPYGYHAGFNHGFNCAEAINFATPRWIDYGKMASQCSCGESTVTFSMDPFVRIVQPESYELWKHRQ
FBPA coupling cs – qHTS Assay for Inhibitors of Fructose-1,6-bisphosphate Aldolase from Giardia Lamblia: Coupling assay counterscreen; activity change, negative = inhibition, % at 58.2 µM, hits read low; 0.67% of 290,000 active; coupling enzyme system counterscreen, AmpLite Red fluorescence; in the data active = activity change below about -30%
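Fluorescence at 525 nm excitation and 598 nm emission measured inhibition of the coupled detection system without aldolase. Compounds (at 57.5 uM final) were preincubated 10 min at room temperature with coupling enzyme reagent before a 20 min substrate/AmpLite Red step.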
Tau fluor counter – Counterscreen qHTS for Inhibitors of Tau Fibril Formation, Fluorescence Polarization; tau K18 P301L Alexa594 fluorescence, heparin fibrillization; Potency, µM (highest dose often 57.7 µM), inactives show at the top dose activity change, negative = decrease; 0.93% of 280,000 active; note: potency is the fitted concentration of half-maximal effect; nearly all actives have a fitted effect of over 55% in size
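Human K18 P301L tau (15 uM unlabeled plus 0.24 uM Alexa 594-labeled, final) in 100 mM sodium acetate pH 7 was mixed with compound and 20 uM heparin and incubated 6 hr at 37 C.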
Tau FP inhib – qHTS for Inhibitors of Tau Fibril Formation, Fluorescence Polarization | Microtubule-associated protein tau (Homo sapiens), P10636 | K18 P301L tau heparin fibrillization, Alexa594 FP, 6 h | 0.39% of 280,000 active | AID 1468, 2008 | Potency, µM (doses to about 57.7 µM), without a hit: at the top dose activity, negative = inhibition, most hits filed as inhibitors; note: potency is the fitted concentration of half-maximal effect; nearly all actives have a fitted effect of over 55% in size
Target sequence (P10636 561-689 P618L limits assumed): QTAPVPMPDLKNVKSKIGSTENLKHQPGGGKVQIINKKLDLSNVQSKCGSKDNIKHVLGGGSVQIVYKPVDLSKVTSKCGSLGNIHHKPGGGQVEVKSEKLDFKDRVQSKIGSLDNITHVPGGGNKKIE
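Quantitative HTS format: compounds meet 15 uM recombinant K18 P301L tau and Alexa 594-tau tracer in 100 mM sodium acetate pH 7; 20 uM heparin triggers fibrillization at 37 C over 6 hr; FP gives the signal.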
Sfp inh – qHTS Assay for Inhibitors of Bacillus subtilis Sfp phosphopantetheinyl transferase (PPTase); Biochemical Sfp PPTase activity, qHTS; Potency, µM, without a hit: largest response in the series, negative = inhibition, actives largely listed as inhibitors; 3.5% of 310,000 active; 4'-phosphopantetheinyl transferase ffp (Bacillus subtilis), Q9F4F7;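 note: the enzyme is Sfp with the accession as filed and its product quenches rhodamine fluorescence; potency is the fitted concentration of half-maximal effect; 0% = enzyme reaction without inhibitor and -100% = no enzyme wells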
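Sfp 15 nM + cpd, 15 min RT; start w/ rhodamine-CoA 5 uM, BHQ-2-YbbR 12.5 uM (final); 50 mM Hepes pH 7.6, 10 mM MgCl2, 0.01% NP-40, 0.01% BSA; read 525/598 nm at 0 and 30 min.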
Tau fibril ThT – qHTS for Inhibitors of Tau Fibril Formation, Thioflavin T Binding; Potency, µM (top dose mostly 57.4 µM), inactives show at the highest dose activity, negative = inhibition, actives largely listed as inhibitors; Microtubule-associated protein tau (Homo sapiens), P10636; 2.1% of 270,000 active; recombinant tau K18 P301L (four-repeat tau fragment), heparin-induced fibrillization, ThT fluorescence; note: potency is the fitted concentration of half-maximal effect; nearly all actives have a fitted effect of over 55% in size
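In this qHTS, human K18 P301L tau is incubated with compound and heparin for 6 hr at 37 C, and Thioflavin T fluorescence then reports fibril load.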
The depositor's hits bear a star; u = inconclusive; x = not tested or not shown; [ ] = another dose, or the depositor's remark. Unless noted, calls come from the whole dose curve; as a rule, active = well fitted curve in the direction sought with a large enough effect; inconclusive = small, poorly fitted or top-dose-only effect, or another doubt; inactive = no such curve, though single readings can be large; an effect the other way counts as inactive or inconclusive. Unless noted, % is set by controls: 0 for no effect and ±100 for the full control effect.

SMILES	KDM4E inh	FBPA coupling cs	Tau fluor counter	Tau FP inhib	Sfp inh	Tau fibril ThT
CN(/C=C/c1c([N+](=O)[O-])c(=O)n(C)c(=O)n1C)c1ccccc1	-2%	-2	3%	10%[2.34 µM]	16%	5%
CCn1c(N)nc2c1c(=O)n(C)c(=O)n2C	11%	2	4%	-4%	13%	-5%
COc1cccc(/C=C2/SC(=O)N(CC(=O)N3CCc4ccccc4C3)C2=O)c1OCC(=O)O	-7%	13	5%	0%	56µM*	-9%
O=C(Nc1cccc(C(F)(F)F)c1)Nc1cccs1	x	x	11µM*[quencher]	u	x	u
Oc1ccc(/C=N/Nc2ccc(C(F)(F)F)cn2)cc1	10%	-3	11µM*[quencher]	21%	0%	u
CCN(CCCNC(=O)c1cc(Nc2ccc(OC)cc2OC)nc2ccccc12)c1cccc(C)c1	x	x	7.1µM*[quencher]	5%	x	u
Nc1c(C(=O)N2CCOCC2)sc2nc3c(cc12)CCCC3	x	-8	x	x	5%	x
CCc1ccc(N2CSC3=C(C#N)C(c4cccs4)CC(=O)N3C2)cc1 (stereo not given)	u	-18	-19%	u	2.5µM*	13µM*
Cc1cc(CNC(=O)[C@]2(C(F)(F)F)C[C@H](CCC3CCCCC3)CCCO2)nn1C	x	0	x	x	-6%	x
Cc1cc(C)c2c(NC(=O)CCl)nn(C)c2n1	u	-2	6%	8%	16%	-1%
COc1ccc(-c2cc(=O)[nH]c(=O)[nH]2)cc1	12%	3	2%	1%	22%	-1%
CC[n+]1c(/C=C/Nc2ccccc2)oc2ccc(OC)cc21	u	-6	-15%	-7%	5%	u
COc1ccc(NC(=O)c2ccccc2F)cc1Cl	0%	-1	-15%	-2%	5%	u
O=C(Nc1ccc(N2CCCC2)c(S(=O)(=O)Nc2cccc(C(F)(F)F)c2)c1)c1cccs1	u	-5	10µM*[quencher]	7%	7%	-13%
CCOC(=O)Cc1csc(/C(=N/O)C(N)=O)n1	-27%	-11	-3%	-3%	40µM*	-16%
O=C(Cn1c(=O)n(Cc2ccc(F)cc2)c(=O)c2ccccc21)NCC1CCCO1 (stereo not given)	x	-7	x	x	10%	x
CC1=C(C(=O)Nc2ccc(Cl)cc2)C(c2ccncc2)C(C#N)=C(SCC(N)=O)N1 (stereo not given)	-9%	-7	1%	3%	89µM*	10%
O=C1C=C(O)c2cccc3cccc1c23	x	-5	x	x	-4%	x
COc1ccc(/C=C(\C#N)C(=O)Nc2cc(S(=O)(=O)N3CCOCC3)ccc2N2CCCC2)cc1	-23%	-1	u	-18%	35µM*	u
Cc1cc2cc(C=C(C#N)C#N)c(Cl)nc2cc1C	u	-1	-13%	u	u	3.2µM*
COc1cc(/C=C2\SC(=S)N(C(Cc3ccccc3)C(=O)O)C2=O)ccc1O (stereo not given)	1%	10	-17%	2%	u	11µM*
CNc1ccc(Br)cc(C(=O)/C=C/c2ccc(OC)cc2)c1=O	25µM*	-29	u	u	u	14µM*
CC(CCc1ccccc1)NC(=O)COC(=O)c1ccc(S(C)(=O)=O)c([N+](=O)[O-])c1 (stereo not given)	2%	4	u	6%	13%	u
CCCCNC(=O)CCn1c(=O)c2ccccc2n(Cc2ccccc2C#N)c1=O	x	x	-7%	-4%	x	-3%
Cc1cc(C)c(NC(=S)N(CCN(C)C)Cc2cccs2)c(C)c1	-21%	-8	-8%	-2%	-15%	-4%
SMILES	KDM4E inh	FBPA coupling cs	Tau fluor counter	Tau FP inhib	Sfp inh	Tau fibril ThT
CCOC(=O)C1=C(CS(=O)(=O)c2ccc(C)cc2)NC(=O)NC1c1ccc(C(C)C)cc1 (stereo not given)	x	x	-17%	3%	x	-12%
COc1ccc2[nH]cc(CCNc3ncncc3-c3ccccc3C)c2c1	x	0	x	x	-20%	x
CCOC(=O)c1c(-c2ccc(C)cc2)csc1NC(=S)NC(=O)c1ccccc1	-5%	-6	u	u	21%	-23%
CCn1c(SCC(=O)Nc2ccc3c(c2)OCCO3)nnc1-c1ccco1	0%	-11	3%	2%	10%	-12%
O=C(O)[C@@H]1CN[C@@H](C(=O)O)C1	x	x	4%	10%	-22%	8%
O=C(CC1NCCNC1=O)Nc1cccc(F)c1 (stereo not given)	x	x	-14%	-7%	x	-10%
CC(=O)Nc1ccccc1-c1nc2ccccc2n(C(C)C(=O)Nc2cccc(C)c2C)c1=O (stereo not given)	x	x	3%	-5%	x	6%
Cn1c(SCc2ccc(C(F)(F)F)cc2)nc2c([nH]c3ccccc32)c1=O	x	x	-14%	-8%	x	-3%
CCN(CC)c1ccc(NC(=O)c2ccccc2F)cc1S(=O)(=O)Nc1ccccc1OC	8%	3	-28%	-7%	14µM*	-16%
CC(=O)N(Cc1cc(=O)[nH]c2ccccc12)c1ccccc1	-5%	-1	-7%	2%	8%	-7%
CCOC(=O)c1sc(NC(=O)/C=C/c2cnn(CC)c2C)c(C(=O)OCC)c1C	u	-1	-7%	13%	25µM*	-11%
CCc1cccc(NC(=O)CSc2ncc3c(n2)-c2ccc(Cl)cc2N(Cc2ccccc2)S3(=O)=O)c1	x	x	-25%	u	x	8%
Oc1cccc(C=NCc2ccccc2)c1O	13µM*	-37*	u	u	u	7.9µM*
COc1ccc(/C=C(/C#N)c2nc(-c3ccc(Br)cc3)cs2)cc1	x	x	-23%	u	x	u
CC(=O)N1CCN(c2ccc(NCc3ccc(C)cc3)cc2)CC1	u	-7	-20%	-8%	40µM*	u
O=C(NNc1ccc(O)cc1)c1ccc(Br)cc1	u	1	u	u	13µM*	16µM*
CCOC(=O)c1sc(N/N=C/c2cccc(C)c2)nc1C	u	-2	8.9µM*[quencher]	u	-14%	u
Cc1ccc(N=Cc2cc(Cc3ccccc3Cl)cc([N+](=O)[O-])c2O)c(O)c1	18µM*	-29	u	u	50µM*	7.9µM*
NS(=O)(=O)c1ccc(NC(=O)CN2CCN(c3ccc(F)cc3)CC2)cc1	x	x	0%	6%	x	2%
CC(=O)C1=C(C)NC(SCC(=O)Nc2nc3ccccc3s2)=C(C#N)C1c1ccc(Cl)cc1 (stereo not given)	u	1	u	u	40µM*	u

Screens (PubChem BioAssay)
